# Test results: the supplement of paper PMC12282887
# ± gives the standard deviation of the averaged measurements.
# Experiments:
# Test in all cases: promoter activity interaction Z-score (Lux/OD deviation from empty-vector control); higher = stronger promoter induction by the compound
# [1] = system: E. coli BW25113 acrABp lux reporter
# In short: (§1)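 Low-copy luxCDABE promoter reporters were carried by E. coli BW25113, either wild type or lacking one of three genes, grown in 40 µl LB Lennox in 384-well plates at 37°C. Each compound was run at four 1:2 dilutions in biological duplicates, with OD600 and luminescence read every 30 min for 12 h. Integration used 0–8 h for wild type and 1–9 h for deletion strains, and wells under 10% of the median growth value were removed. Luminescence normalised to growth was fitted against a control, and the Z-transformed residual is the score.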
# [2] = system: E. coli BW25113 micFp lux reporter
# In short: as §1
# [3] = system: E. coli BW25113 ompFp lux reporter
# In short: as §1
# [4] = system: E. coli BW25113 robp lux reporter
# In short: as §1
# [5] = system: E. coli BW25113 soxSp lux reporter
# In short: as §1
# [6] = system: E. coli BW25113 tolCp lux reporter
# In short: as §1
# [7] = 12.9 µg/ml, genetic background: wild type
# [8] = 12.9 µg/ml, genetic background: ΔmarA
# [9] = 12.9 µg/ml, genetic background: Δrob
# [10] = 12.9 µg/ml, genetic background: ΔsoxS
# [11] = 25.8 µg/ml, genetic background: wild type
# [12] = 25.8 µg/ml, genetic background: ΔmarA
# [13] = 25.8 µg/ml, genetic background: Δrob
# [14] = 25.8 µg/ml, genetic background: ΔsoxS
# [15] = 51.6 µg/ml, genetic background: wild type
# [16] = 51.6 µg/ml, genetic background: ΔmarA
# [17] = 51.6 µg/ml, genetic background: Δrob
# [18] = 51.6 µg/ml, genetic background: ΔsoxS
# [19] = 103.1 µg/ml, genetic background: wild type
# [20] = 103.1 µg/ml, genetic background: ΔmarA
# [21] = 103.1 µg/ml, genetic background: Δrob
# [22] = 103.1 µg/ml, genetic background: ΔsoxS
smiles,measurement,setting,value
CC(C)Cc1ccc(C(C)C(=O)O)cc1 (stereo unspecified) [Ibuprofen],promoter activity interaction Z-score,[1]; [7],0.434 ± 0.3
same,promoter activity interaction Z-score,[1]; [8],-0.569 ± 0.69
same,promoter activity interaction Z-score,[1]; [9],0.0303 ± 0.11
same,promoter activity interaction Z-score,[1]; [10],0.455 ± 0.63
same,promoter activity interaction Z-score,[1]; [11],0.485 ± 0.088
same,promoter activity interaction Z-score,[1]; [12],0.667 ± 0.1
same,promoter activity interaction Z-score,[1]; [13],-0.156 ± 0.0041
same,promoter activity interaction Z-score,[1]; [14],-0.0442 ± 0.022
same,promoter activity interaction Z-score,[1]; [15],0.366 ± 0.24
same,promoter activity interaction Z-score,[1]; [16],-0.62 ± 0.53
same,promoter activity interaction Z-score,[1]; [17],0.236 ± 0.13
same,promoter activity interaction Z-score,[1]; [18],0.0533 ± 0.45
same,promoter activity interaction Z-score,[1]; [19],0.11 ± 0.073
same,promoter activity interaction Z-score,[1]; [20],2.18 ± 0.32
same,promoter activity interaction Z-score,[1]; [21],-0.393 ± 0.093
same,promoter activity interaction Z-score,[1]; [22],-0.205 ± 0.13
same,promoter activity interaction Z-score,[2]; [7],0.145 ± 0.18
same,promoter activity interaction Z-score,[2]; [8],-0.00146 ± 0.055
same,promoter activity interaction Z-score,[2]; [9],-0.209 ± 0.0032
same,promoter activity interaction Z-score,[2]; [10],0.214 ± 0.16
same,promoter activity interaction Z-score,[2]; [11],0.384 ± 0.26
same,promoter activity interaction Z-score,[2]; [12],0.0835 ± 0.1
same,promoter activity interaction Z-score,[2]; [13],-0.0551 ± 0.11
same,promoter activity interaction Z-score,[2]; [14],0.0794 ± 0.022
same,promoter activity interaction Z-score,[2]; [15],-0.0155 ± 0.081
same,promoter activity interaction Z-score,[2]; [16],0.0304 ± 0.18
same,promoter activity interaction Z-score,[2]; [17],-0.00979 ± 0.056
same,promoter activity interaction Z-score,[2]; [18],0.259 ± 0.28
same,promoter activity interaction Z-score,[2]; [19],0.239 ± 0.31
same,promoter activity interaction Z-score,[2]; [20],-0.0514 ± 0.092
same,promoter activity interaction Z-score,[2]; [21],-0.0741 ± 0.16
same,promoter activity interaction Z-score,[2]; [22],0.193 ± 0.12
same,promoter activity interaction Z-score,[3]; [7],0.335 ± 0.31
same,promoter activity interaction Z-score,[3]; [8],0.335 ± 0.075
same,promoter activity interaction Z-score,[3]; [9],-0.132 ± 0.56
same,promoter activity interaction Z-score,[3]; [10],0.513 ± 0.44
same,promoter activity interaction Z-score,[3]; [11],0.726 ± 0.49
same,promoter activity interaction Z-score,[3]; [12],1.13 ± 1.1
same,promoter activity interaction Z-score,[3]; [13],0.704 ± 0.75
same,promoter activity interaction Z-score,[3]; [14],-0.184 ± 0.45
same,promoter activity interaction Z-score,[3]; [15],0.353 ± 0.34
same,promoter activity interaction Z-score,[3]; [16],0.469 ± 0.28
same,promoter activity interaction Z-score,[3]; [17],0.418 ± 0.24
same,promoter activity interaction Z-score,[3]; [18],0.0995 ± 0.085
same,promoter activity interaction Z-score,[3]; [19],0.349 ± 0.46
same,promoter activity interaction Z-score,[3]; [20],1.78 ± 0.81
same,promoter activity interaction Z-score,[3]; [21],0.954 ± 1.3
same,promoter activity interaction Z-score,[3]; [22],-0.0643 ± 0.52
same,promoter activity interaction Z-score,[4]; [7],0.839 ± 0.9
same,promoter activity interaction Z-score,[4]; [8],0.214 ± 0.091
same,promoter activity interaction Z-score,[4]; [9],0.6 ± 0.66
same,promoter activity interaction Z-score,[4]; [10],0.59 ± 0.11
same,promoter activity interaction Z-score,[4]; [11],1.19 ± 0.31
same,promoter activity interaction Z-score,[4]; [12],2.36 ± 0.11
same,promoter activity interaction Z-score,[4]; [13],0.557 ± 0.45
same,promoter activity interaction Z-score,[4]; [14],-0.577 ± 0.45
same,promoter activity interaction Z-score,[4]; [15],0.25 ± 0.22
same,promoter activity interaction Z-score,[4]; [16],-0.675 ± 0.18
same,promoter activity interaction Z-score,[4]; [17],0.24 ± 0.11
same,promoter activity interaction Z-score,[4]; [18],-0.0538 ± 0.089
same,promoter activity interaction Z-score,[4]; [19],0.337 ± 0.38
same,promoter activity interaction Z-score,[4]; [20],0.9946 ± 0.0074
same,promoter activity interaction Z-score,[4]; [21],0.346 ± 0.75
same,promoter activity interaction Z-score,[4]; [22],0.183 ± 1.1
same,promoter activity interaction Z-score,[5]; [7],0.233 ± 0.39
same,promoter activity interaction Z-score,[5]; [8],-0.0514 ± 0.082
same,promoter activity interaction Z-score,[5]; [9],-0.201 ± 0.088
same,promoter activity interaction Z-score,[5]; [10],0.159 ± 0.065
same,promoter activity interaction Z-score,[5]; [11],0.503 ± 0.48
same,promoter activity interaction Z-score,[5]; [12],0.0892 ± 0.08
same,promoter activity interaction Z-score,[5]; [13],-0.0188 ± 0.046
same,promoter activity interaction Z-score,[5]; [14],-0.109 ± 0.058
same,promoter activity interaction Z-score,[5]; [15],0.0184 ± 0.19
same,promoter activity interaction Z-score,[5]; [16],-0.0994 ± 0.11
same,promoter activity interaction Z-score,[5]; [17],0.111 ± 0.19
same,promoter activity interaction Z-score,[5]; [18],-0.0346 ± 0.014
same,promoter activity interaction Z-score,[5]; [19],-0.0139 ± 0.16
same,promoter activity interaction Z-score,[5]; [20],-0.0609 ± 0.081
same,promoter activity interaction Z-score,[5]; [21],-0.164 ± 0.23
same,promoter activity interaction Z-score,[5]; [22],-0.245 ± 0.15
same,promoter activity interaction Z-score,[6]; [7],-0.813 ± 0.87
same,promoter activity interaction Z-score,[6]; [8],0.0288 ± 1.6
same,promoter activity interaction Z-score,[6]; [9],-0.78 ± 0.64
same,promoter activity interaction Z-score,[6]; [10],-0.147 ± 0.44
same,promoter activity interaction Z-score,[6]; [11],0.563 ± 0.048
same,promoter activity interaction Z-score,[6]; [12],0.78 ± 1.2
same,promoter activity interaction Z-score,[6]; [13],-0.284 ± 1.6
same,promoter activity interaction Z-score,[6]; [14],-0.361 ± 0.24
same,promoter activity interaction Z-score,[6]; [15],-0.451 ± 0.093
same,promoter activity interaction Z-score,[6]; [16],-0.139 ± 0.2
same,promoter activity interaction Z-score,[6]; [17],0.442 ± 1.5
same,promoter activity interaction Z-score,[6]; [18],-0.22 ± 0.31
same,promoter activity interaction Z-score,[6]; [19],0.199 ± 1.1
same,promoter activity interaction Z-score,[6]; [20],0.757 ± 1.8
same,promoter activity interaction Z-score,[6]; [21],-0.377 ± 0.11
same,promoter activity interaction Z-score,[6]; [22],-0.341 ± 0.63
